Data as given in PubChem BioAssay AID1159580 (chemical genetic matrix, 2015).
Hit rate of the full screen: of about 5,500 compounds, about 2,000 (36%) were called active. About 18% were inconclusive and are not listed. Rule as the data show it: active = normalized growth mostly below about 0.91 (no sharp cut-off); inconclusive = no clear call, values can overlap the other calls; inactive = mostly above about 0.92. The list shows a part of the results.

Assay: chemical genetic growth profiling, strain panel (AID 1159580);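 also: tested at 20 µM; growth read once vehicle control cultures reached saturation at 30 °C; 1 = growth at the plate median or of vehicle wells; lower values mean less growth of the strain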
Conditions: growth OD

Measured: normalized growth

CC(C)(C)NC(=O)N1CCN(c2nc3ccc(Cl)cc3s2)CC1
active: S. cerevisiae deletion strains, locus YHR030C, strain SLT2, stronger effect = lower value 0.339 | S. cerevisiae deletion strains, locus YLR085C, strain ARP6, stronger effect = lower value 0.552 | S. cerevisiae deletion strains, locus YNL298W, strain CLA4 (second series), stronger effect = lower value 0.831 | S. cerevisiae deletion strains, locus YPL241C, strain CIN2, stronger effect = lower value 0.856
inactive: S. cerevisiae deletion strains, locus YAL013W, strain DEP1, stronger effect = lower value 0.952 | S. cerevisiae deletion strains, locus YBR229C, strain ROT2, stronger effect = lower value 0.979 | S. cerevisiae deletion strains, locus YDL101C, strain DUN1, stronger effect = lower value 1 | S. cerevisiae deletion strains, locus YDR150W, strain NUM1, stronger effect = lower value 0.966 | S. cerevisiae deletion strains, locus YEL061C, strain CIN8, stronger effect = lower value 0.943 | S. cerevisiae deletion strains, locus YGR078C, strain PAC10, stronger effect = lower value 0.962 | S. cerevisiae deletion strains, locus YHR087W, strain rtc3, stronger effect = lower value 0.967 | S. cerevisiae deletion strains, locus YJR043C, strain POL32, stronger effect = lower value 0.976 | S. cerevisiae deletion strains, locus YJR075W, strain HOC1, stronger effect = lower value 0.981 | S. cerevisiae deletion strains, locus YKL190W, strain CNB1, stronger effect = lower value 0.993 | S. cerevisiae deletion strains, locus YLR039C, strain RIC1, stronger effect = lower value 0.82 | S. cerevisiae deletion strains, locus YLR058C, strain SHM2 (second series), stronger effect = lower value 1.02 | S. cerevisiae deletion strains, locus YLR262C, strain YPT6, stronger effect = lower value 0.913 | S. cerevisiae deletion strains, locus YML094W, strain GIM5, stronger effect = lower value 0.908 | S. cerevisiae deletion strains, locus YMR219W, strain ESC1, stronger effect = lower value 1 | S. cerevisiae deletion strains, locus YMR263W, strain SAP30, stronger effect = lower value 0.992 | S. cerevisiae deletion strains, locus YNL153C, strain GIM3, stronger effect = lower value 0.943 | S. cerevisiae deletion strains, locus YNL322C, strain KRE1, stronger effect = lower value 1.03 | S. cerevisiae deletion strains, locus YNR030W, strain Alg12, stronger effect = lower value 0.902 | S. cerevisiae deletion strains, locus YOL006C, strain TOP1, stronger effect = lower value 0.739 | S. cerevisiae deletion strains, locus YPL055C, strain LGE1, stronger effect = lower value 0.928 | S. cerevisiae deletion strains, locus YPR135W, strain CTF4, stronger effect = lower value 0.662 | S. cerevisiae strains, strain wild type, stronger effect = lower value 0.97
